Measured values: PubChem BioAssay (NCATS)
Inconclusive results are not listed. Values without a mark were called inactive. Calls of active or inactive are those of the source. Calls come from the whole dose curve; as a rule, active = well fitted inhibition curve with a large enough effect; inconclusive = small, poorly fitted or top-dose-only effect; inactive = flat fitted curve, though single readings scatter.

tested on: PC15; experiment: qHTS profiling for inhibitors of Plasmodium falciparum proliferation (AID 504749); note: nearly all actives have a fitted effect of over 60% in size;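 for activity, negative = inhibition: 0% = DMSO vehicle and full inhibition = artemisinin control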; settings: P. falciparum in erythrocytes, SYBR Green DNA, 72 h; series mostly up to 28.7 µM; activity, negative = inhibition: at the top concentration
In short: (§1)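 Infected RBCs, 0.3% parasitemia/2.5% Hct final; cpd 72 h, 37 C, 5% CO2; lysis buffer with saponin/triton/SYBR Green I, o/n RT dark; FI 485/535; norm. to artemisinin (0.29 uM) and DMSO.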
Potency is the fitted concentration of half-maximal effect.

Compound | activity, negative = inhibition | Potency
CCN(CC)C(C)C(=O)c1ccccc1 (stereo unspecified) | 0.423% | –
NCc1cccnc1 | 0.867% | –
NC(=O)CN1CCCC1=O | -23.4% [at 12.8 µM] | –
CCN(Cc1ccc(Cl)nc1)/C(=C/[N+](=O)[O-])NC | 7.16% | –
CNC(=O)NC(O)C(Cl)(Cl)Cl (stereo unspecified) | 5.27% | –
NC(=O)OCCCc1ccccc1 | 4.27% | –
C[C@H]1C(=O)O[C@@H]2CCN3CC=C(COC(=O)[C@](C)(O)[C@]1(C)O)[C@H]23 | -8.88% | –
O=C(CCCN1CCC(n2c(=O)[nH]c3ccccc32)CC1)c1ccc(F)cc1 | – | 1.26 µM (active)
CCC1(CC)C(=O)NC(=O)NC1=O | 8.99% | –
COc1ccc(C(=O)N2CCCC2=O)cc1 | 1.68% | –
CCCCCCCCC(=O)NCc1ccc(O)c(OC)c1 | 6.15% | –
O=c1n(Cl)c(=O)n(Cl)c(=O)n1Cl | 0.542% | –
CC(C)[N+](C)(CCC(C(N)=O)(c1ccccc1)c1ccccc1)C(C)C | 15.8% [at 12.8 µM] | –

tested on: PC26; experiment: as above; settings: P. falciparum in erythrocytes, SYBR Green DNA, 72 h; series mostly up to 28.7 µM; activity, negative = inhibition: at the top concentration
In short: as §1

Compound | activity, negative = inhibition | Potency
CCN(CC)C(C)C(=O)c1ccccc1 (stereo unspecified) | 1.3% | –
NCc1cccnc1 | 3.52% | –
NC(=O)CN1CCCC1=O | 1.28% [at 12.8 µM] | –
CCN(Cc1ccc(Cl)nc1)/C(=C/[N+](=O)[O-])NC | 0.0024% | –
CNC(=O)NC(O)C(Cl)(Cl)Cl (stereo unspecified) | -0.405% | –
NC(=O)OCCCc1ccccc1 | 1.49% | –
C[C@H]1C(=O)O[C@@H]2CCN3CC=C(COC(=O)[C@](C)(O)[C@]1(C)O)[C@H]23 | -3.21% | –
O=C(CCCN1CCC(n2c(=O)[nH]c3ccccc32)CC1)c1ccc(F)cc1 | – | 2.56 µM (active)
CCC1(CC)C(=O)NC(=O)NC1=O | -2.9% | –
COc1ccc(C(=O)N2CCCC2=O)cc1 | -13.5% | –
CCCCCCCCC(=O)NCc1ccc(O)c(OC)c1 | -6.74% | –
O=c1n(Cl)c(=O)n(Cl)c(=O)n1Cl | -2.72% | –
CC(C)[N+](C)(CCC(C(N)=O)(c1ccccc1)c1ccccc1)C(C)C | -10.7% [at 12.8 µM] | –

tested on: PC49; experiment: as above; settings: P. falciparum in erythrocytes, SYBR Green DNA, 72 h; series mostly up to 28.7 µM; activity, negative = inhibition: at the top concentration
In short: as §1

Compound | activity, negative = inhibition | Potency
CCN(CC)C(C)C(=O)c1ccccc1 (stereo unspecified) | 6.01% | –
NCc1cccnc1 | 9.32% | –
NC(=O)CN1CCCC1=O | 1.9% [at 12.8 µM] | –
CCN(Cc1ccc(Cl)nc1)/C(=C/[N+](=O)[O-])NC | 3.55% | –
CNC(=O)NC(O)C(Cl)(Cl)Cl (stereo unspecified) | 6.37% | –
NC(=O)OCCCc1ccccc1 | 10.2% | –
C[C@H]1C(=O)O[C@@H]2CCN3CC=C(COC(=O)[C@](C)(O)[C@]1(C)O)[C@H]23 | -2.03% | –
O=C(CCCN1CCC(n2c(=O)[nH]c3ccccc32)CC1)c1ccc(F)cc1 | – | 2.82 µM (active)
CCC1(CC)C(=O)NC(=O)NC1=O | 8.85% | –
COc1ccc(C(=O)N2CCCC2=O)cc1 | 14.6% | –
CCCCCCCCC(=O)NCc1ccc(O)c(OC)c1 | 12.5% | –
O=c1n(Cl)c(=O)n(Cl)c(=O)n1Cl | 1.05% | –
CC(C)[N+](C)(CCC(C(N)=O)(c1ccccc1)c1ccccc1)C(C)C | 16.4% [at 12.8 µM] | –

tested on: SC27B; experiment: as above; settings: P. falciparum in erythrocytes, SYBR Green DNA, 72 h; series mostly up to 28.7 µM; activity, negative = inhibition: at the top concentration
In short: as §1

Compound | activity, negative = inhibition | Potency
CCN(CC)C(C)C(=O)c1ccccc1 (stereo unspecified) | -5.25% | –
NCc1cccnc1 | -0.953% | –
NC(=O)CN1CCCC1=O | 4.62% [at 12.8 µM] | –
CCN(Cc1ccc(Cl)nc1)/C(=C/[N+](=O)[O-])NC | 9.2% | –
CNC(=O)NC(O)C(Cl)(Cl)Cl (stereo unspecified) | 5.46% | –
NC(=O)OCCCc1ccccc1 | 10% | –
C[C@H]1C(=O)O[C@@H]2CCN3CC=C(COC(=O)[C@](C)(O)[C@]1(C)O)[C@H]23 | 15.3% | –
O=C(CCCN1CCC(n2c(=O)[nH]c3ccccc32)CC1)c1ccc(F)cc1 | – | 2 µM (active)
CCC1(CC)C(=O)NC(=O)NC1=O | 5.19% | –
COc1ccc(C(=O)N2CCCC2=O)cc1 | 8.04% | –
CCCCCCCCC(=O)NCc1ccc(O)c(OC)c1 | 1.94% | –
O=c1n(Cl)c(=O)n(Cl)c(=O)n1Cl | 3.62% | –
CC(C)[N+](C)(CCC(C(N)=O)(c1ccccc1)c1ccccc1)C(C)C | 0.304% [at 12.8 µM] | –

tested on: TAB109; experiment: as above; settings: P. falciparum in erythrocytes, SYBR Green DNA, 72 h; series mostly up to 28.7 µM; activity, negative = inhibition: at the top concentration
In short: as §1

Compound | activity, negative = inhibition | Potency
CCN(CC)C(C)C(=O)c1ccccc1 (stereo unspecified) | -15.5% | –
NCc1cccnc1 | 7.04% | –
NC(=O)CN1CCCC1=O | 9.17% [at 12.8 µM] | –
CCN(Cc1ccc(Cl)nc1)/C(=C/[N+](=O)[O-])NC | 7.26% | –
CNC(=O)NC(O)C(Cl)(Cl)Cl (stereo unspecified) | 5.69% | –
NC(=O)OCCCc1ccccc1 | -0.343% | –
O=C(CCCN1CCC(n2c(=O)[nH]c3ccccc32)CC1)c1ccc(F)cc1 | – | 1 µM (active)
CCC1(CC)C(=O)NC(=O)NC1=O | -11.4% | –
COc1ccc(C(=O)N2CCCC2=O)cc1 | 12.2% | –
CCCCCCCCC(=O)NCc1ccc(O)c(OC)c1 | 1.7% | –
O=c1n(Cl)c(=O)n(Cl)c(=O)n1Cl | -2.22% | –
CC(C)[N+](C)(CCC(C(N)=O)(c1ccccc1)c1ccccc1)C(C)C | 1.77% [at 12.8 µM] | –

tested on: TAB113; experiment: as above; settings: P. falciparum in erythrocytes, SYBR Green DNA, 72 h; series mostly up to 28.7 µM; activity, negative = inhibition: at the top concentration
In short: as §1

Compound | activity, negative = inhibition | Potency
NCc1cccnc1 | 6.51% | –
NC(=O)CN1CCCC1=O | 10.9% [at 12.8 µM] | –
CCN(Cc1ccc(Cl)nc1)/C(=C/[N+](=O)[O-])NC | 19% | –
CNC(=O)NC(O)C(Cl)(Cl)Cl (stereo unspecified) | 1.83% | –
NC(=O)OCCCc1ccccc1 | -0.248% | –
C[C@H]1C(=O)O[C@@H]2CCN3CC=C(COC(=O)[C@](C)(O)[C@]1(C)O)[C@H]23 | -0.541% | –
O=C(CCCN1CCC(n2c(=O)[nH]c3ccccc32)CC1)c1ccc(F)cc1 | – | 1.26 µM (active)
CCC1(CC)C(=O)NC(=O)NC1=O | 4.79% | –
COc1ccc(C(=O)N2CCCC2=O)cc1 | 13.7% | –
CCCCCCCCC(=O)NCc1ccc(O)c(OC)c1 | 0.84% | –
O=c1n(Cl)c(=O)n(Cl)c(=O)n1Cl | 15.8% | –
CC(C)[N+](C)(CCC(C(N)=O)(c1ccccc1)c1ccccc1)C(C)C | 7.73% [at 12.8 µM] | –
